{"source": "the supplement of paper PMC7858590", "note": "“And” between values parts separate entries of the source, which are not always exact repeats. Identical values can stand only once. ± gives the standard deviation of the averaged measurements. The full ranking holds about 3,800 compounds; the median of “cell shape (eccentricity) Z-score vs DMSO control” is about 1.1, and the lowest 2% start at about -4.7. The sample as a whole holds a higher share of the lowest values than the screen did."}
{"tested_on": "human monocyte-derived macrophages (M0)", "assay": "cell shape (eccentricity) Z-score vs DMSO control; higher = more elongated, M2-like morphology", "settings": "20 µM; 24 h; macrophage state: M0 (M-CSF)", "protocol": "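Primary human monocyte-derived macrophages (M-CSF differentiated, pooled from 4 donors, 5000 cells/well in 384-well plates) were treated with each compound at 20 uM for 24 h, then fixed and stained with phalloidin/DAPI and imaged on an Opera Phenix (6 fields, about 1000 cells/well). Cell eccentricity was measured with CellProfiler, and a Z-score (t-test) was computed against 4 DMSO control wells in the same row. Negative values mean round (M1-like) cells and positive values mean elongated (M2-like) cells; the paper's hit cutoffs are Z <= -4 (M1) and Z >= 6 (M2). Scale: negative = round, M1-like.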"}
{"molecule": "NC(COCc1ccccc1)C(=O)O", "note": "(stereo not given)", "cell shape (Z-score)": 1.15}
{"molecule": "COc1cc(C(C)/C=C(/C)CC(=O)O)oc(=O)c1C", "note": "(stereo not given)", "cell shape (Z-score)": "0.462 ± 0.48"}
{"molecule": "CC[N+](CC)(CC(=O)Nc1c(C)cccc1C)Cc1ccccc1", "cell shape (Z-score)": 1.74}
{"molecule": "O=C(Nc1ccc([N+](=O)[O-])cc1Cl)c1cc(Cl)ccc1O", "cell shape (Z-score)": "-4.1 ± 4.2"}
{"molecule": "CC1(CO)CC(O)CC2(C)C3=C(CCC12)C(=O)OC3", "note": "(stereo not given)", "cell shape (Z-score)": -1.57}
{"molecule": "CS(=O)(=O)c1ccc(-c2nc(-c3ccc(F)cc3)c(-c3ccncc3)[nH]2)cc1", "cell shape (Z-score)": 1.46}
{"molecule": "O=C(O)CCCN1C(=O)c2cccc3cccc(c23)C1=O", "cell shape (Z-score)": 1.83}
{"molecule": "COc1cc(O)c(C(=O)c2c(O)cc(C)cc2O)c(C(=O)O)c1", "cell shape (Z-score)": "1.14 ± 0.29"}
{"molecule": "OCc1ccc(-c2ccc(-c3ccc(CO)s3)o2)s1", "cell shape (Z-score)": "-3.3 and -5.19"}
{"molecule": "COc1ccc2nc(NC(=O)Nc3ccccc3)sc2c1", "cell shape (Z-score)": 2.21}
{"molecule": "O=C(Nc1nc2ccc(NC(=O)C34C[C@H]5C[C@@H](C3)C[C@@H](C4)C5)cc2s1)c1ccccc1", "cell shape (Z-score)": -4.79}
{"molecule": "C=C1C(=O)O[C@@H]2[C@H]3C(=C)[C@@H](O[C@@H]4O[C@H](CO)[C@@H](O)[C@H](O)[C@H]4O)C[C@H]3C(=C)C[C@@H](O)[C@@H]12", "cell shape (Z-score)": 2.36}
{"molecule": "CC(C)[C@@H]1CC[C@@]2(C)CCC[C@@](C)(O)[C@@H]2[C@H]1OC(=O)/C=C/c1ccccc1", "cell shape (Z-score)": 2.15}
{"molecule": "COc1cc(O[C@@H]2O[C@H](CO[C@H]3OC[C@](O)(CO)[C@H]3O)[C@@H](O)[C@H](O)[C@H]2O)cc(OC)c1OC", "cell shape (Z-score)": 1.07}
{"molecule": "CCC(C)C(=O)O[C@H]1C[C@H](O)C=C2C=C[C@H](C)[C@H](CC[C@@H](O)C[C@@H](O)CC(=O)O)C21", "note": "(stereo not given in full)", "cell shape (Z-score)": -0.754}
{"molecule": "C=C(NC(=O)C(=C)NC(=O)c1csc(C2=N[C@H]3c4csc(n4)[C@H]4NC(=O)c5csc(n5)[C@H]([C@@](C)(O)[C@@H](C)O)NC(=O)[C@H]5CSC(=N5)C(=CC)NC(=O)[C@H]([C@@H](C)O)NC(=O)c5csc(n5)[C@]3(CC2)NC(=O)[C@H](C)NC(=O)C(=C)NC(=O)[C@H](C)NC(=O)[C@H](C(C)CC)N[C@@H]2C=Cc3c([C@H](C)O)cc(nc3[C@H]2O)C(=O)O[C@@H]4C)n1)C(N)=O", "note": "(stereo not given in full)", "cell shape (Z-score)": -6.13}
{"molecule": "CC(=O)O[C@H]1C[C@@H](OC(C)=O)C(C)(C)C2C[C@@H](OC(C)=O)[C@]3(C)C(CC[C@@]4(C)[C@H](c5ccoc5)OC(=O)[C@H]5O[C@]543)[C@]21C", "note": "(stereo not given in full)", "cell shape (Z-score)": -2.55}
{"molecule": "CS(=O)c1ccc(-c2nc(-c3ccc(F)cc3)c(-c3ccncc3)[nH]2)cc1", "note": "(stereo not given)", "cell shape (Z-score)": 3.26}
{"molecule": "O=C(O)Cn1c(C(=O)Nc2nc(-c3ccccc3Cl)cs2)cc2ccccc21", "cell shape (Z-score)": 2.41}
{"molecule": "C=CC(=O)Nc1cccc(Sc2nc(Nc3ccc(N4CCN(C)CC4)cc3)ncc2Cl)c1", "cell shape (Z-score)": 0.842}
{"molecule": "O=C(O)c1ccccc1Nc1ccccc1", "cell shape (Z-score)": 2.81}
{"molecule": "O=C(Nc1ccc([N+](=O)[O-])cc1O)Nc1ccccc1Br", "cell shape (Z-score)": "-4.95 ± 7.5"}
{"molecule": "CNc1cc(NS(=O)(=O)c2ccc(N)cc2)nc(NC)n1", "cell shape (Z-score)": 3.31}
{"molecule": "C=C1C(=O)O[C@@H]2C[C@H](C)C3C[C@H](O)[C@H](O)[C@@]3(C)C[C@H]12", "note": "(stereo not given in full)", "cell shape (Z-score)": "-2.78 ± 0.67"}
{"molecule": "CC1(C)CC[C@@]2(C(=O)O[C@@H]3O[C@H](CO)[C@@H](O)[C@H](O)[C@H]3O)C(C1)C1=CCC3[C@@]4(C)CC[C@@H](O[C@@H]5O[C@H](C(=O)O)[C@@H](O[C@@H]6OC[C@@H](O)[C@H](O)[C@H]6O)[C@H](O)[C@H]5O)C(C)(C)C4CC[C@@]3(C)[C@]1(C)C[C@H]2O", "note": "(stereo not given in full)", "cell shape (Z-score)": 1.81}
{"molecule": "CC1OC(OC2C(O[C@H]3OC[C@](O)(CO)[C@H]3O)COC(O[C@@H]3[C@@H](O)[C@@H](O)[C@H](OC4C(OC(=O)[C@]56CCC(C)(C)CC5C5=CCC7[C@@]8(C)C[C@H](O)[C@H](OC9OC(CO)C(O)C(O)C9O)[C@@](C)(CO)C8[C@H](O)C[C@@]7(C)[C@]5(C)CC6)OCC(O)C4O)O[C@H]3C)C2O)C(O)C(O)C1O", "note": "(stereo not given in full)", "cell shape (Z-score)": -5.84}
{"molecule": "CCC[C@H](NC(=O)/C(C#N)=C/c1cccc(Br)n1)c1ccccc1", "cell shape (Z-score)": -4.73}
{"molecule": "C=C(C(=O)O[C@H]1CC=C(C)C[C@H](O)[C@H]2[C@H](C)C(=O)O[C@@H]2/C=C/1C)[C@@H]1CCC(=C)[C@@H]2C[C@H](O[C@@H]3O[C@H](CO[C@H]4OC[C@](O)(CO)[C@H]4O)[C@@H](O)[C@H](O)[C@H]3O)C(=C)[C@@H]2C1", "cell shape (Z-score)": -4.65}
{"molecule": "Nc1ccc(/N=N/c2ccccc2)c(N)n1", "cell shape (Z-score)": -1.01}
{"molecule": "COc1nc(N)nc2c1ncn2[C@@H]1O[C@H](CO)[C@@H](O)[C@@H]1O", "cell shape (Z-score)": "0.62 ± 1.5"}
{"molecule": "COc1c(-c2coc3cc4c(cc3c2=O)CC(O)C(C)(C)O4)ccc2c1C=CC(C)(C)O2", "note": "(stereo not given)", "cell shape (Z-score)": -0.764}
{"molecule": "Cc1cc2cc3c(C)cc(=O)oc3c(C)c2o1", "cell shape (Z-score)": -4.76}
{"molecule": "COc1cc(C(=O)N2CCC(N3CCN(C)CC3)CC2)ccc1Nc1ncc2c(n1)N(C)c1ccccc1C(=O)N2C", "cell shape (Z-score)": 8.88}
{"molecule": "CC(C)(C)CC(C)(C)c1ccc(OCCOCC[N+](C)(C)Cc2ccccc2)cc1", "cell shape (Z-score)": -0.216}
{"molecule": "COC(=O)Nc1nc2cc(SC(C)C)ccc2[nH]1", "cell shape (Z-score)": "-4.88 ± 0.16"}
{"molecule": "CC(C)CC1NC(=O)C(C)NC1=O", "note": "(stereo not given)", "cell shape (Z-score)": -5.83}
{"molecule": "CC(=O)O[C@@H]1[C@@H](O)[C@H](C)O[C@@H](Oc2c(-c3ccc(O)cc3)oc3cc(O[C@@H]4O[C@@H](C)[C@H](O)[C@@H](O)[C@H]4O)cc(O)c3c2=O)[C@@H]1O", "cell shape (Z-score)": 1.24}
{"molecule": "Cc1cc(N2CCCCC2)nc2ccccc12", "cell shape (Z-score)": 0.281}
{"molecule": "CC(=O)N[C@H]1[C@H](O[C@H]2CC[C@@]3(C)C(CC[C@]4(C)C3CC=C3[C@@H]5CC(C)(C)CC[C@]5(C(=O)OC5OCC(O)C(O)C5O)C(O)C[C@]34C)C2(C)C)O[C@H](COC2OCC(O)C(OC3OCC(O)C(O)C3O)C2O)[C@@H](O[C@@H]2O[C@@H](C)[C@H](O)[C@@H](O)[C@H]2O[C@@H]2O[C@@H](C)[C@H](O)[C@@H](O)[C@H]2O)[C@@H]1O", "note": "(stereo not given in full)", "cell shape (Z-score)": "-2.27 ± 4.4"}
{"molecule": "CC(=O)O[C@H]1CC[C@@]2(C)C(C[C@@H](OC(C)=O)[C@]3(C)C2CC[C@@]2(C)[C@H](c4ccoc4)OC(=O)[C@H]4O[C@]423)C1(C)C", "note": "(stereo not given in full)", "cell shape (Z-score)": -2.07}
{"molecule": "O=Cc1ccccc1O[C@@H]1O[C@H](CO)[C@H](O)[C@@H](O)[C@H]1O", "cell shape (Z-score)": -0.838}
{"molecule": "COc1ccc(C(=O)CC2(O)C(=O)Nc3c(Cl)ccc(Cl)c32)cc1", "note": "(stereo not given)", "cell shape (Z-score)": -7.6}
{"molecule": "CC/C(=C(/CC)c1ccc(O)cc1)c1ccc(O)cc1", "cell shape (Z-score)": 1.77}
{"molecule": "CCn1cc(C(=O)O)c(=O)c2cc(F)c(N3CCNCC3)nc21", "cell shape (Z-score)": -1.1}
{"molecule": "COc1cc(C[C@@H]2COC(c3ccc(O[C@@H]4O[C@H](CO)[C@@H](O)[C@H](O)[C@H]4O)c(OC)c3)[C@@H]2CO)ccc1O[C@@H]1O[C@H](CO)[C@@H](O)[C@H](O)[C@H]1O", "note": "(stereo not given in full)", "cell shape (Z-score)": 2.98}
